This passage reports z-score and composite z-score results from PubChem BioAssay.

Assay [1] in a line: compound effects on lung adenocarcinoma cell viability – A549, calcein-AM fluorescence, 48 h, basal, profiling panel (AID 1162). Note: test concentration not given here. Conditions: higher = more signal.
The nature of assay [2]: compound effects on differentiated 3T3-L1 adipocyte viability – cell-based, 3T3-L1 adipocytes, calcein-AM fluorescence, 48 h, basal, profiling panel (AID 1163). Note: test concentration not given here. The conditions noted are these: 3T3-L1 adipocytes viability, higher = more signal.
The nature of assay [3]: compound effects on hepatocellular carcinoma cell viability – HepG2, calcein-AM fluorescence, 48 h, basal, profiling panel (AID 1164). Note: test concentration not given here. The conditions noted are these: higher = more signal.
Assay [4] in a line: compound effects on multiple myeloma cell viability – MM1S, calcein-AM fluorescence, 48 h, basal, profiling panel (AID 1165). Note: test concentration not given here. The conditions noted are these: higher = more signal.
The nature of assay [5]: calcein-AM signal in unstimulated myeloma cells – cell-based, calcein-AM fluorescence, 48 h, PK04 Diversity Set, profiling panel (AID 1166).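 Note: cells grown under basal conditions without added stimulus; test concentration not given here.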 Conditions: RPMI8226 myeloma viability, higher = more signal.
Assay [6] in a line: JC-1 mitochondrial signal, unstimulated HepG2 cells – cell-based, JC-1 fluorescence, 24 h, 100 nL compound, profiling panel (AID 1167). Note: test concentration not given here. The conditions noted are these: HepG2 mitochondrial potential, higher = more signal.
Assay [7] can be described thus: JC-1 mitochondrial signal, unstimulated adipocytes – cell-based, JC-1 fluorescence, 3T3-L1 adipocytes, 24 h, 100 nL compound, profiling panel (AID 1168). Note: test concentration not given here. Conditions: JC-1 mitochondrial fluorescence, higher = more signal, called active from +8 up or from −8 down.
Assay [8] can be described thus: JC-1 mitochondrial signal, unstimulated myeloma cells – cell-based, JC-1 fluorescence, RPMI8226, 24 h, 100 nL compound, profiling panel (AID 1169). Note: test concentration not given here. Conditions: JC-1 mitochondrial potential fluorescence, higher = more signal.
Assay [9] in a line: JC-1 mitochondrial signal, unstimulated MM1S myeloma – cell-based, JC-1 fluorescence, 24 h, 100 nL compound, profiling panel (AID 1170). Note: test concentration not given here. Conditions: MM1S mitochondrial potential, higher = more signal.
A short description of assay [10]: resazurin metabolic signal in A549 cells – cell-based, resazurin fluorescence, 24 h, PK04 Diversity Set, profiling panel (AID 1171). Note: test concentration not given here. Conditions: A549 viability, higher = more signal, called active from +8 up or from −8 down. For orientation: The colour change of resazurin is a common sign of viable cells or microbes.
Assay [11] is described as follows: resazurin metabolic signal in HepG2 cells – cell-based, resazurin fluorescence, 24 h, PK04 Diversity Set, profiling panel (AID 1172). Note: test concentration not given here. Conditions: HepG2 viability, higher = more signal.
A short description of assay [12]: budding yeast growth changes without added modifier – OD600, strain BY4716, 24 h, basal condition, primary screen (AID 1173). The conditions noted are these: S. cerevisiae BY4716 growth, OD600, 24 h; higher = more signal, called active from +8 up or from −8 down.
Assay [13] in a line: viability profiling in MM1S myeloma cells – cell-based, resazurin fluorescence, basal, 24 h, PK04 Diversity Set, profiling panel (AID 1174). Note: test concentration not given here. The conditions noted are these: higher = more signal, called active from +8 up or from −8 down.
Assay [14] deals with Dihydroorotate dehydrogenase (quinone), mitochondrial (Plasmodium falciparum (isolate 3D7)) (UniProt Q08210). Nature of the assay: inhibition of P. falciparum DHODH – biochemical, C-terminal His tag, absorbance 600 nm, primary screen (AID 1175).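 Note: recombinant parasite enzyme with a five histidine tag at its C terminus; test concentration not given here.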 The conditions noted are these: PfDHODH enzyme, DCIP absorbance 600 nm; higher = more signal, called active from +8 up or from −8 down.
Dihydroorotate dehydrogenase (quinone), mitochondrial (Plasmodium falciparum (isolate 3D7)), sequence (Q08210 whole entry, looked up): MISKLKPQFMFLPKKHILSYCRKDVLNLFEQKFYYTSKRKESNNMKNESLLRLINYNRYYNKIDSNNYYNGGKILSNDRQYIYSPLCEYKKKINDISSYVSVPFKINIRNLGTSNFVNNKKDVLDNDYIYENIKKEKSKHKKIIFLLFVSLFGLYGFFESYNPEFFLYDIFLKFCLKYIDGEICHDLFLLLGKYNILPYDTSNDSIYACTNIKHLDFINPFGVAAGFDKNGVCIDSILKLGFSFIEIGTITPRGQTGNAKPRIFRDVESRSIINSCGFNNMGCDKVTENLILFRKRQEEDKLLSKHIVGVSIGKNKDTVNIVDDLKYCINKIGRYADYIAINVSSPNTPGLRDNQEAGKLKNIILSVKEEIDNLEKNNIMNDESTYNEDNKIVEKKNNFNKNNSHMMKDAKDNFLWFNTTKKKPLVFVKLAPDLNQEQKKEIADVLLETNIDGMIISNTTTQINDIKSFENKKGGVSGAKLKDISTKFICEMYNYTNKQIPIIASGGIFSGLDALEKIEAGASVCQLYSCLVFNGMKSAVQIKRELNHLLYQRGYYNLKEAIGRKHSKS

A short description of assay [15]: inhibition of PAO1 biofilm formation – strain PAO1, LB-PBS medium, absorbance 600 nm, primary screen (AID 1176). Note: test concentration not given here. The conditions noted are these: P. aeruginosa PAO1 growth/biofilm, A600, 12 h; higher = more signal.
Assay [16] is described as follows: growth modulation of vineyard yeast isolate – strain RM11-1a, OD600, basal, 24 h, primary screen (AID 1177).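 Note: cultures grown under basal conditions with no added stressor; test concentration not given here.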 The conditions noted are these: S. cerevisiae RM11-1a growth, OD600, 24 h; higher = more signal, called active from +8 up or from −8 down.
The nature of assay [17]: growth of efflux-deficient E. coli DRC39 – strain DRC39, OD650, 24 h, E. coli filamentation inducers, primary screen (AID 1178).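 Note: growth measured as culture turbidity by optical density at 650 nm; test concentration not given here.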 Conditions: E. coli DRC39 acrAB, higher = more signal, called active from +8 up or from −8 down.
A short description of assay [18]: growth of efflux-deficient E. coli DRC39 – strain DRC39, OD650, 48 h, E. coli filamentation inducers, primary screen (AID 1179).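 Note: screen aims at cell division blockers that make cells filament.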 The conditions noted are these: E. coli DRC39 delta-acrAB growth, higher = more signal, called active from +8 up or from −8 down.
A short description of assay [19]: viability profiling in RPMI8226 myeloma cells – cell-based, resazurin fluorescence, basal, 24 h, PK04 Diversity Set, profiling panel (AID 1180).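 Note: RPMI8826 multiple myeloma cell line at 5000 cells per well; test concentration not given here.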 Conditions: higher = more signal.
The target in assay [20] is E3 ubiquitin-protein ligase XIAP (Homo sapiens) (UniProt P98170). Nature of the assay: small molecules binding XIAP protein – biophysical, small-molecule microarray, fluorescence 635 nm, primary screen (AID 1181).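 Note: score merges 667 nm emission and signal to noise over triplicate slides.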 Conditions: higher = more signal.
E3 ubiquitin-protein ligase XIAP (Homo sapiens), sequence (P98170 whole entry, looked up): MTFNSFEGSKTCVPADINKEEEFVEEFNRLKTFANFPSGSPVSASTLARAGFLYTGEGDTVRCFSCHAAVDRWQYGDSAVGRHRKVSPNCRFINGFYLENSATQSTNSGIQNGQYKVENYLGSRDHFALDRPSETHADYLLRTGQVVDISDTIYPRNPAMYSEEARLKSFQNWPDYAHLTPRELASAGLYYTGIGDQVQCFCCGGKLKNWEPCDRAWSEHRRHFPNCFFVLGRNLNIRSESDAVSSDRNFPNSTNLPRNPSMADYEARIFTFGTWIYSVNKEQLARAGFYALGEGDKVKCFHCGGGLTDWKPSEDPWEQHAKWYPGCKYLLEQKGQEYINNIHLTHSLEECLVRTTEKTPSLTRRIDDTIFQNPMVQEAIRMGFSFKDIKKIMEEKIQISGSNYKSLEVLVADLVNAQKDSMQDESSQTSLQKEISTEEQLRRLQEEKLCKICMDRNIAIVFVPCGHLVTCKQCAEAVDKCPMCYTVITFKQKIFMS

Activity calls are given as the source filed them. Unless noted, the rule behind the calls is not given here.

Turning to `[N-]=[N+]=NCc1ccccc1C[C@]1(C(N)=O)COC(c2ccc(OCCCO)cc2)=N1`, the z-score in assay [1] is 0.446; in [2], 0.431; in [3], 1.28; in assay [4], -0.761; in assay [5] it was 0.0881; in assay [6], -0.234. Also, the z-score in assay [7] was 1.16 (inactive); in assay [8], -0.425; in assay [9], 1.07; in [10] it was -1.1 (inactive); in assay [11], 0.252; in assay [12] it was -1.66 (inactive). Also, the z-score in [13] is 0.424 (inactive); in assay [15] it was 0.466 (inactive); in assay [16], -1.37 (inactive); in assay [17], 1.23 (inactive); in assay [18], 1.87 (inactive); in [19] it was 0.399. Further, the values for the composite z-score in [14] and in assay [20] were -0.0854 (inactive) and 0.144, respectively.
For `Cc1ccc([C@@H]2C[C@@H](Sc3ccccc3)[C@H](C(=O)O)CN2S(=O)(=O)c2ccc(C)cc2)cc1`, the z-score in [1] was -0.687; in [2] it was 0.154; in [3], -0.316; in [4], -0.681; in assay [5], -3.33; in assay [6], -1.2. In addition, the z-score was -0.183 (inactive) in assay [7]; -0.268 in assay [8]; 0.928 in assay [9]; 0.39 (inactive) in assay [10]; 0.391 in [11]; -1.58 (inactive) in assay [12]. Further, the z-score in [13] was -1.48 (inactive); in assay [15], 0.657 (inactive); in assay [16], 0.455 (inactive); in assay [17], -0.634 (inactive); in assay [18], -0.518 (inactive); in [19] it was -0.738. Further, the composite z-score in assay [14] is -0.351 (inactive); in assay [20], 0.312.
Turning to `C=CCNC(=O)[C@@H]1[C@H]2C(=O)O[C@H](c3ccccc3)[C@H](c3ccccc3)N2[C@H](c2ccc(O)cc2)[C@@]12C(=O)N(C(=O)OCCOC)c1ccc(C#CCNC(N)=O)cc12`, the z-score in [1] is 0.978; in [2] it was 0.921; in assay [3] it was 0.866; in [4], 0.768; in assay [5], 1.09; in [6], -0.194. Moreover, the z-score was -0.323 (inactive) in assay [7]; 0.383 in assay [8]; 0.751 in assay [9]; -0.645 (inactive) in assay [10]; -0.0359 in [11]; 0.0215 (inactive) in [12]. Besides, the z-score was -0.0272 (inactive) in assay [13]; 0.318 (inactive) in assay [15]; -0.586 (inactive) in assay [16]; 0.916 (inactive) in [17]; 1.39 (inactive) in [18]; 0.302 in assay [19]. For the same compound, the composite z-score is -1.74 (inactive) in [14] and -0.17 in assay [20].
Consider `CCCC[C@H]1OB(O)C[C@H]2C1=C(COC)C[C@H]1C(=O)N(C)C(=O)[C@H]12`, for which the z-score in assay [1] is -0.0959; in assay [2], -0.671; in assay [3], -0.653; in [4], -1.34; in [5] it was -0.744; in assay [6] it was -1.27. In addition, the z-score was 0.0166 (inactive) in assay [7]; -0.528 in assay [8]; -0.355 in assay [9]; -0.531 (inactive) in [10]; -0.627 in [11]; -1.56 (inactive) in assay [12]. Further, the z-score in assay [13] is -0.227 (inactive); in assay [15], 0.118 (inactive); in assay [16], -1.11 (inactive); in assay [17], -0.748 (inactive); in [18], -0.595 (inactive); in assay [19], -0.45. The composite z-score is -0.682 (inactive) in assay [14] and 0.144 in [20].
As to `CCOC(=O)C[C@H]1[C@H](OC(=O)c2ccc(C(=O)c3ccccc3)cc2)[C@@H](NC(=O)c2ccc3ccccc3n2)c2cc(OCCCO)ccc2N1C(=O)c1ccccc1`, the z-score in assay [1] was -0.851; in [2], 0.824; in assay [3] it was 0.376; in assay [4] it was -0.67; in assay [5] it was -0.705; in [6], 1.11. In addition, the z-score is -0.966 (inactive) in [7]; 0.484 in [8]; -0.318 in assay [9]; 0.154 (inactive) in assay [10]; -0.0237 in assay [11]; 0.854 (inactive) in assay [12]. The z-score in [13] was -0.266 (inactive); in [15] it was 0.0186 (inactive); in assay [16], -0.0492 (inactive); in assay [17] it was -0.28 (inactive); in [18] it was -0.211 (inactive); in assay [19] it was -0.999. In addition, the composite z-score in [14] was -0.203 (inactive); in assay [20] it was -0.0326.
For `O=C1N[C@@H](Cc2ccccc2)C(=O)N2[C@@H]1C[C@@H](C(=O)O)[C@H]2c1cccc(OCCO)c1`, the z-score in assay [1] is 0.432; in assay [2] it was -0.732; in [3] it was -0.0202; in [4], -2.61; in [5], 0.358; in assay [6] it was 1.3. Further, the z-score in assay [7] is -1.49 (inactive); in assay [8] it was 0.448; in assay [9], -1.19; in [10], 2.99 (inactive); in [11], -1.6; in [12] it was 0.165 (inactive). Besides, the z-score in [13] is -0.0089 (inactive); in [15], 0.0499 (inactive); in assay [16], 0.346 (inactive); in [17] it was 0.395 (inactive); in assay [18], 0.993 (inactive); in assay [19], -0.277. Also, the composite z-score in assay [14] was -2.58 (inactive); in assay [20], -0.102.
Regarding `O=C(c1ccccc1)N1Cc2ccccc2C[C@@]2(COC(c3ccc(OCCCO)cc3)=N2)C1=O`, the z-score in assay [1] is 0.603; in [2] it was 0.697; in assay [3] it was 0.81; in [4], -0.516; in [5], 0.0855; in [6] it was 1.47. The z-score is -0.768 (inactive) in assay [7]; -0.676 in [8]; 0.392 in assay [9]; 2.08 (inactive) in assay [10]; 1.05 in assay [11]; -0.264 (inactive) in assay [12]. For the same compound, the z-score in [13] was 0.26 (inactive); in assay [15] it was 0.248 (inactive); in assay [16], 2.02 (inactive); in [17], -0.0674 (inactive); in [18], -0.564 (inactive); in assay [19] it was 0.263. The results for the composite z-score in [14] and in assay [20] were 0.574 (inactive) and -0.231, respectively.
Turning to `CC1CC/C=C\[C@H]2OC34C=CCN(C(C)(C)C)C(=O)[C@H]3N(CCO)C(=O)[C@@H]4C2C(=O)O1` (stereo not given in full), the z-score in assay [1] is -0.986; in [2] it was 1.09; in [3] it was -0.593; in assay [4] it was 1.16; in assay [5] it was -0.197; in assay [6], -0.669. Also, the z-score in assay [7] is -0.354 (inactive); in [8] it was -0.0147; in assay [9] it was 0.927; in [10] it was 0.283 (inactive); in assay [11], 0.488; in [12], -0.68 (inactive). Moreover, the z-score in [13] was -0.0542 (inactive); in assay [15], 0.22 (inactive); in [16], -0.546 (inactive); in [17], -0.344 (inactive); in assay [18], -0.519 (inactive); in [19], -0.138. Moreover, the composite z-score was -0.0848 (inactive) in assay [14] and -0.309 in assay [20].
As to `COCCOC(=O)N1C(=O)[C@@]2(c3cc(C#CC4(O)CCCCCC4)ccc31)[C@H](c1ccc(OCCO)cc1)N1[C@H](c3ccccc3)[C@H](c3ccccc3)OC(=O)[C@H]1[C@@H]2C(=O)N1CCN(c2ncccn2)CC1`, the z-score in assay [1] is -0.147; in assay [2], -0.507; in assay [3], -0.0949; in [4], -0.373; in assay [5], 0.182; in assay [6] it was -0.643. Besides, the z-score in [7] was 0.295 (inactive); in assay [8] it was -0.266; in [9], -1.19; in assay [10], -0.473 (inactive); in assay [11], -0.0209; in [12], 2.29 (inactive). Also, the z-score in [13] was -0.549 (inactive); in [15], 2.57 (inactive); in [16], 3.15 (inactive); in assay [17], -0.534 (inactive); in assay [18], -0.477 (inactive); in assay [19], -0.305. In addition, the figures for the composite z-score in assay [14] and in assay [20] were -1.64 (inactive) and -0.0582, respectively.
